Screening results as filed in PubChem.
PfM18AAP inh-1: PfM18AAP enzyme inhibition | inhibition, % at 7.35 µM | recombinant PfM18AAP, H-Glu-NHMec fluorogenic cleavage | 290,000 compounds, 1.2% hits;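 active = inhibition above the campaign mean inhibition over all tested compounds plus 3 SD, cut at about 28% in these data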;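 also: 0% = plate median of test compound wells and 100% = 2 mM ZnCl2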
Exocytosis inh: lytic granule exocytosis inhibition. TALL-104 LAMP-1 surface exposure, flow cytometry; cells stimulated with thapsigargin and PMA. inhibition, % at 10 µM. 360,000 compounds, 0.66% hits. AID 651702;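 active = inhibition above about 55%, limit read from the data; inconclusive = no clear call, values can overlap the other calls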
ABHD5-PLIN5 inh: blocks binding of human ABHD5 to perilipin-5. Q00G26+Q8WTS1. Split G. princeps luciferase complementation, luminescence, 4 h. inhibition, % at 4 µM. 360,000 compounds, 0.78% hits;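 active = inhibition above the mean inhibition across every tested compound plus 3 SD, cut at about 22% in these data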;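 also: 0% = DMSO only wells and the 100% control is not disclosed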
Rce1 inh: inhibitors of yeast Ras-converting enzyme; calls only; yeast membranes, quenched prenylated peptide cleavage fluorescence; Q03530; 290,000 compounds, 0.27% hits;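 active = fall in fluorescence gain of 50% or more versus controls, with final raw signal at or below 3038400; inconclusive = same 50% fall but final raw signal above 3038400; inactive = fall in fluorescence gain under 50%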;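 also: plate controls were neutral control wells for no effect and wells lacking membranes for full effect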
Target sequence (Q03530 whole entry, looked up): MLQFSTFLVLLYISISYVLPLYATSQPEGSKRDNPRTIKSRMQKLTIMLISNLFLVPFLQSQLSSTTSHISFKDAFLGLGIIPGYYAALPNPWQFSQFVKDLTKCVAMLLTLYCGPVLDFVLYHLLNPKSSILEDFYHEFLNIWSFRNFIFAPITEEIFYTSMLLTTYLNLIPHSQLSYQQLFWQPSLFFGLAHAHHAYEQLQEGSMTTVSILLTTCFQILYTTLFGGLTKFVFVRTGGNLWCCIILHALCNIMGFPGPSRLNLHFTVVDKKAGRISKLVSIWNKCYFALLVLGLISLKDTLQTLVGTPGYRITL
Platelet DG rel: platelet dense granule release activity. 300,000 compounds, 0.22% hits. human platelet-rich plasma, SFLLRN dense granule ATP release, luminescence. inhibition, %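 (compounds screened at 7.5 µM in platelet-rich plasma)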. AID 1663;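 active = mean replicate score, as percent of positive control, at or above 50; inconclusive = mean below 50 but at least one replicate at or above 50; inactive = mean and every replicate below 50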
PfM18AAP inh-2: PfM18AAP inhibition, confirmation. shares compounds with PfM18AAP inh-1. recombinant PfM18AAP, H-Glu-NHMec fluorogenic cleavage. inhibition, % at 7.35 µM. 2,400 compounds, 28% hits;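 active = mean inhibition over replicate wells above the hit cutoff set for the earlier primary screen, cut at about 29% in these data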;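 also: 0% = median of test compound wells and 100% = 2 mM ZnCl2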
CTSL1 counter: Cathepsin L (human) inhibition, confirmation; purified cathepsin L1, Z-Leu-Arg-MCA fluorescence; AID 2178; 2,400 tested, under 10 active; inhibition, % at 5.96 µM; shares compounds with PfM18AAP inh-1;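 active = average inhibition across replicates above the hit cutoff set in the earlier primary screen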;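 also: 0% = median of test compound wells and 100% = Z-Phe-Ala-diazomethylketone 1 µM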
Target sequence (P07711 whole entry, looked up): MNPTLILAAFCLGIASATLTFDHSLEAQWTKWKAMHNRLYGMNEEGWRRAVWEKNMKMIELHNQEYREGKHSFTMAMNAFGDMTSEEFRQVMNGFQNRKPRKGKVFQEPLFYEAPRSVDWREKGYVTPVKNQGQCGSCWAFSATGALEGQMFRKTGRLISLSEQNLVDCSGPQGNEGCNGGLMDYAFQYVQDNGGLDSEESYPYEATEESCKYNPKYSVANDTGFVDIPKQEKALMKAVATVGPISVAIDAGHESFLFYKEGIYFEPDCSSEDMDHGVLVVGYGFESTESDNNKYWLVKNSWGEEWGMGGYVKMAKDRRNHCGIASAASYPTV
* hit, by the source's call; i = inactive; ? = inconclusive; nt = no result given. Hits are enriched below; roughly 2.6% of the tested compounds scored in any of these assays.

SMILES	PfM18AAP inh-1	Exocytosis inh	ABHD5-PLIN5 inh	Rce1 inh	Platelet DG rel	PfM18AAP inh-2	CTSL1 counter
Cc1nnc(N/N=C\c2ccc(-c3cccc(C(=O)O)c3)o2)n1N	51*	1	-23	i	-3	5	-2
Cc1ccc(/C=C/C(=O)O)cc1S(=O)(=O)N1CCc2ccccc2C1	-10	0	-2	i	10	nt	nt
Cc1nn(C(C)C(=O)NCCCN2CCCCCC2)c(=O)c2c1sc1ccccc12 (configuration not stated)	7	-3	-2	i	5	nt	nt
NS(=O)(=O)c1ccc(NC(=S)N2CCN(C(=O)C3CCCO3)CC2)cc1 (configuration not stated)	47*	-2	-8	i	-5	1	1
Cc1ccc(NC(=S)Nn2cnnc2)c(C)c1	72*	3	8	i	-2	65*	0
O=C(Cn1c(=O)c2ccccc2n(CC(=O)N2CCCCC2)c1=O)N1CCCCC1	-17	0	4	i	-2	nt	nt
CC(/C=N/n1c(-c2ccco2)n[nH]c1=S)=C\c1ccco1	32*	-4	2	i	6	-27	2
O=C1/C(=C/c2ccco2)SC(=S)N1CCC(=O)N1CCCCC1CCO (configuration not stated)	32*	1	-1	i	15	-26	1
O=C(c1ccccc1)c1ccc2cc(O)ccc2c1	6	1	-3	i	71*	nt	nt
CCN(CC)S(=O)(=O)c1cc([N+](=O)[O-])ccc1NNC(=O)Nc1ccccc1OC	56*	0	-2	i	-2	13	4
Fc1cccc(/C=N/Nc2ccc(Cl)nn2)c1	9	-6	-7	i	-4	nt	nt
O=C(Cc1ccccc1)Nc1nc(=O)c2ccccc2s1	40*	2	-18	i	2	-53	-11
CCOC(=O)c1sc(N(Cc2ccccc2)C(=O)CSc2ncn[nH]2)nc1C	90*	-4	-5	i	-1	-36	-3
O=C(Nc1ncn[nH]1)c1ccccc1Br	38*	18	0	i	-3	44*	-4
COc1cc(C(=O)NCCC2=CCCCC2)cc(OC)c1OC	0	0	5	i	8	nt	nt
Cn1c(=O)n(Cc2ccccc2Cl)c(=O)c2c1[nH]c(=S)n2C	36*	-2	-7	i	-2	-14	-5
Cc1nc(N/N=C/c2ccc(O)cc2O)cc(N2CCOCC2)n1	49*	2	-6	i	0	34*	1
Cc1cc2c(c(=O)n1CCCn1ccnc1)C(c1ccco1)C(C#N)=C(N)O2 (configuration not stated)	28*	2	13	i	3	nt	nt
NNC(=O)c1nn(-c2ccccc2)cc1O	28*	nt	nt	i	-4	nt	nt
O=C(NCC(c1ccco1)N1CCN(c2ccc(F)cc2)CC1)C(=O)NC1CCCC1 (configuration not stated)	nt	-1	0	i	-3	nt	nt
COc1ccc(CNCc2cc3c(cc2[N+](=O)[O-])OCO3)cc1	38*	1	5	i	-8	-15	-2
COc1ccccc1NC(=O)Nn1cnnc1	65*	0	1	i	4	51*	0
Cc1ccc2[nH]c(=O)c(CN(Cc3ccc4c(c3)OCO4)Cc3nnnn3Cc3ccco3)cc2c1	6	3	20	i	12	nt	nt
Cc1cccnc1Nc1nc(-c2ccc(O)cc2O)cs1	32*	3	-11	i	-1	5	4
CC(=O)N/C(=C/c1ccc([N+](=O)[O-])cc1)C(=O)O	32*	-1	4	nt	-2	-37	-3
SMILES	PfM18AAP inh-1	Exocytosis inh	ABHD5-PLIN5 inh	Rce1 inh	Platelet DG rel	PfM18AAP inh-2	CTSL1 counter
COc1ccccc1NC(=O)CSc1nc(O)cc(=O)n1C	0	1	0	i	-1	nt	nt
O=C(O)c1ccc(N/N=C/c2ccc(-c3ccc(Br)cc3)o2)cc1	7	14	1	i	10	nt	nt
COCCCN1C(=O)/C(=C\c2ccc3c(c2)OCO3)C(C(=O)OC)=C1C	52*	14	4	i	1	-27	3
COc1ccc(OC)c(CCNC(=O)Cn2nc(C)c3c(C)n(-c4ccc(C)cc4)nc3c2=O)c1	-2	6	1	i	-6	nt	nt
CC(C)(C)C(=O)/C=C/Nc1ccccc1O	42*	0	-1	i	0	3	-1
Cc1ccc2[nH]c3c(N4CCN(Cc5ccccc5)CC4)ncnc3c2c1	-12	6	5	i	1	nt	nt
CCOC(=O)Nc1ccc(C(=O)NCC2CCCO2)cc1 (configuration not stated)	-1	-1	7	i	0	nt	nt
O=C(CN1CCN(c2ccc(F)cc2)CC1)N1N=CCC1c1ccccc1 (configuration not stated)	-1	7	-2	nt	0	nt	nt
CN(C)c1ccc(/C=C/c2c([N+](=O)[O-])c(=O)n(C)c(=O)n2C)cc1	14	6	-1	i	-5	nt	nt
COc1ccc(NC(=O)Nn2cnnc2)cc1OC	55*	2	-2	i	-6	44*	-1
O=C(Nc1ccc(F)cc1)c1nn(-c2ccccc2)c(=O)cc1Cl	-9	6	19	i	2	nt	nt
O=[N+]([O-])/C(C=Nc1ccccc1O)=C\Nc1ccccc1O	34*	-8	-4	i	-4	18	2
O=C(NNc1nc2ccccc2s1)c1ccccc1F	47*	-2	-2	i	6	-5	6
O=c1c2ccccc2sn1-c1cc(S(=O)(=O)N2CCOCC2)ccc1N1CCCC1	41*	8	13	i	0	27	-1
Cc1nc(-c2ccc(C(=O)N3CCCC3)cc2)cs1	-9	-4	8	i	29	nt	nt
COc1ccc(-c2c(C#N)c(N)nc3c2CCC3)cc1	9	-1	-1	i	-9	nt	nt
[O-][n+]1ccccc1/C=C/c1ccccc1	nt	-6	4	i	-3	nt	nt
Cc1nnc(NC(=O)CN2C(=O)NC3(CCCC3)C2=O)s1	nt	4	1	i	17	nt	nt
Oc1ccc(NC(=S)Nc2ccccc2)cc1	11	6	-2	i	-1	nt	nt
Cc1ccc(-n2c(-c3ccco3)n[nH]c2=S)cc1	32*	0	0	i	-2	-5	-5
COc1ccc(-c2nc(N)n(C(=O)c3ccc(C)cc3)n2)cc1	-1	-1	4	i	-1	nt	nt
CCOC(=O)N1CCN(Cc2ccc3c(c2)OCO3)CC1	-1	-8	1	i	14	nt	nt
CN1OC[C@@H]2CN(C(=O)C(C)(C)C)[C@H](c3cccc(N4CCOCC4)c3)C[C@@H]21	nt	-6	-2	nt	nt	nt	nt
O=C(CSc1ncn[nH]1)c1ccccc1	42*	1	-9	i	1	53*	-4
Oc1ccc(-c2cn3c(n2)SCC3)cc1O	73*	-1	-9	i	18	65*	-1
